These sequences were tested against PSPH (assay: pooled miR-30 sensor sort-seq; sequence = guide strand). Conditions: shRNA.
TTATCCTTGACTTGTTGCCTGA showed a sensor-assay potency score (higher = more potent) of -0.324. Sequence TCTTCTCTGATGACCGTGCTGT has a sensor-assay potency score (higher = more potent) of 0.253. With TTAAAGTAGAATTTCAGCCTAT the sensor-assay potency score (higher = more potent) was 0.23. TCACTTTTCCTTTTCCACCAGA was tested, and the sensor-assay potency score (higher = more potent) was -0.287. TTGCTCTGCTATGAGTCTCTGC was tested, and the sensor-assay potency score (higher = more potent) was -0.739. With TAACTTGTAAAAATTCATCTGA the sensor-assay potency score (higher = more potent) was 0.913. Work on TTTGGCGTTATCCTTGACTTGT yielded a sensor-assay potency score (higher = more potent) of -1.02. Sequence AAAACCTGCATATTCACCGTTA has a sensor-assay potency score (higher = more potent) of 0.263. In the case of AACCTGAACATTTCGCTCCTGT, the sensor-assay potency score (higher = more potent) was 0.681. TAAGCAAACAGTATCAATCTGT gave a sensor-assay potency score (higher = more potent) of 0.453. Work on TGCTATGAGTCTCTGCACCTGC yielded a sensor-assay potency score (higher = more potent) of 0.0571.

Each sequence was assayed against PSRC1 in the same assay as above. Conditions: shRNA.
Sequence TTTGCTACTGAAGTCTTGCTTG has a sensor-assay potency score (higher = more potent) of -0.274. With TTGACAGAGAATCCGGAGGTAG the sensor-assay potency score (higher = more potent) was -1.05. Sequence TCGCTGGGAAACAGGAACCTTG has a sensor-assay potency score (higher = more potent) of -1.78. Work on TCGGACAGGACTATCCTTCAGC yielded a sensor-assay potency score (higher = more potent) of -0.556. TTTCCCGCACTCTGTGTCCTGC showed a sensor-assay potency score (higher = more potent) of -0.995. TCTGGAGTCACCAACACTGTTA gave a sensor-assay potency score (higher = more potent) of -0.586. For TATTTGTTCATTTCACTGCTGG, the sensor-assay potency score (higher = more potent) was 0.584. TTCGAGTTGACAGAGAATCCGG was tested, and the sensor-assay potency score (higher = more potent) was 0.0316. Sequence TAGGCTGAGCCTCACACCCTGG has a sensor-assay potency score (higher = more potent) of -1.11. Work on TCGAGTTGACAGAGAATCCGGA yielded a sensor-assay potency score (higher = more potent) of 0.42. TATCATTACTCCGGAGTCGAGG showed a sensor-assay potency score (higher = more potent) of -0.921.
Also: reference of the scale not given here.
